Some test systems named below: TYRO3; ULK1; ULK2; ULK3; VRK2; WEE1; WEE2; WNK1; WNK2; WNK3; WNK4.
Holding throughout (conditions): concentration: 1 μM,replicates: in singlicate; n = 1
Test [1] concerns TYK2(JH2domain-pseudokinase).
In a further test the test system is T1, VEGFR2.
T1 construct: gene KDR

For the next test, the system named is T2, VPS34.
T2 construct: gene PIK3C3

The next test has as its system T3, YANK1.
T3 construct: gene STK32A

The subject of the next test is T4, YANK2.
T4 construct: gene STK32B

The test system of a further test is T5, YANK3.
T5 construct: gene STK32C

The next test relates to T6, YES.
T6 construct: gene YES1

The subject of the next test is T7, YSK1.
T7 construct: gene STK25

A further test relates to T8, YSK4.
T8 construct: gene MAP3K19

The structures appear in SMILES notation.
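Further: KINOMEscan kinase panel screen.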

Regarding `Cc1cccc2c(-c3ccncc3)c(-c3ccc(F)cc3)nn12.Cl` [GW461487], the “%Inh” value in test [1] was 0%; with TYRO3, 0%; in the test with ULK1, 0%; in the test on ULK2 it was 0%; with ULK3 it was 1%; in the test on VEGFR2, 0%. The “%Inh” value in the test on VPS34 was 18%; with VRK2, 0%; with WEE1, 8%; in the test on WEE2, 11%; in the test on WNK1, 0%; with WNK2, 0%. The “%Inh” value with WNK3 was 13%; in the test on WNK4 it was 0%; in the test on YANK1, 27%; in the test with YANK2 it was 8%; in the test on YANK3 it was 22%; in the test with YES, 11%. The “%Inh” value worked out at 11% in the test on YSK1 and 0% in the test on YSK4.
Turning to `C[C@@H]1CNc2c(sc3ccc4nc(-c5ccc(O)cc5)ccc4c23)C(=O)N1`, the “%Inh” value is listed as 23% in test [1]; 0% in the test with TYRO3; 38% in the test on ULK1; 63% with ULK2; 24% with ULK3; 11% in the test on VEGFR2. In addition, the “%Inh” value in the test on VPS34 is given as 9%; in the test on VRK2, 17%; in the test on WEE1, 17%; with WEE2, 0%; in the test with WNK1, 0%; in the test on WNK2, 2%. The “%Inh” value stood at 0% with WNK3; 11% with WNK4; 0% in the test on YANK1; 9% in the test on YANK2; 1% in the test with YANK3; 0% with YES. Moreover, the “%Inh” value in the test with YSK1 worked out at 0%; in the test on YSK4, 46%.
As to `O=C(Nc1n[nH]c2cc(-c3ccco3)ccc12)C1CC1` [SB-737447], the “%Inh” value in test [1] was 0%; in the test with TYRO3, 0%; in the test with ULK1 it was 11%; in the test with ULK2, 0%; in the test on ULK3, 20%; in the test on VEGFR2, 6%. Also, the “%Inh” value in the test on VPS34 is 16%; in the test on VRK2 it was 0%; in the test on WEE1, 0%; in the test with WEE2, 2%; in the test with WNK1, 0%; with WNK2, 0%. Also, the “%Inh” value in the test with WNK3, in the test on WNK4, with YANK1, in the test with YANK2, with YANK3 and in the test with YES was 0% each time. Moreover, the “%Inh” value in the test with YSK1 is 0%; in the test with YSK4, 96.2%.
Turning to `CCNCC(Cc1ccccc1)NC(=O)c1cc(Br)c(-c2ccnc3[nH]ccc23)s1.Cl.Cl` (centres unmarked) [GSK1383280], the “%Inh” value in test [1] came to 10%; in the test with TYRO3, 0%; with ULK1 it was 0%; in the test with ULK2 it was 0%; with ULK3, 8%; in the test with VEGFR2, 36%. Moreover, the “%Inh” value turned out to be 0% in the test on VPS34; 0% in the test on VRK2; 0% in the test with WEE1; 7% in the test with WEE2; 0% in the test with WNK1; 0% with WNK2. Besides, the “%Inh” value in the test with WNK3 turned out to be 9%; in the test with WNK4, 28%; in the test with YANK1, 23%; with YANK2 it was 0%; in the test on YANK3, 11%; with YES it was 19%. For the same molecule, the “%Inh” value is on record as 18% in the test on YSK1 and 92.5% in the test on YSK4.
On to `CCN1CCN(CCCC(=O)Nc2n[nH]c3nc(-c4ccc(O)cc4)c(Br)cc23)CC1` [SB-731579], for which the “%Inh” value in [1] came out at 0%; with TYRO3 it was 0%; in the test on ULK1, 0%; with ULK2, 0%; in the test with ULK3, 6%; in the test with VEGFR2, 0%. Besides, the “%Inh” value in the test on VPS34 came to 0%; in the test on VRK2, 69%; in the test with WEE1, 0%; in the test on WEE2 it was 29%; in the test on WNK1, 0%; in the test on WNK2, 0%. Further, the “%Inh” value in the test with WNK3, in the test with WNK4, with YANK1, in the test with YANK2, in the test with YANK3 and in the test on YES was 0% throughout. Besides, the “%Inh” value amounted to 0% in the test on YSK1 and 85% in the test on YSK4.
Turning to `Cn1ccc2ncnc(Oc3ccc(NC(=O)Nc4cc(C(C)(C)C)on4)c(Cl)c3)c21`, the “%Inh” value turned out to be 26% in test [1]; 28% with TYRO3; 8% in the test on ULK1; 11% in the test on ULK2; 16% in the test with ULK3; 97.5% in the test with VEGFR2. Also, the “%Inh” value came out at 16% in the test on VPS34; 19% in the test with VRK2; 0% in the test with WEE1; 23% in the test on WEE2; 0% in the test with WNK1; 20% in the test with WNK2. Further, the “%Inh” value is recorded as 0% in the test with WNK3; 0% in the test on WNK4; 0% in the test with YANK1; 5% in the test on YANK2; 0% in the test with YANK3; 3% with YES. For the same molecule, the results for the “%Inh” value with YSK1 and with YSK4 were 0% and 99.5%, respectively.
Consider `CN(c1ccc2c(c1)nc(NCc1ccc(F)cc1)n2C)c1ccnc(Nc2ccc(CS(C)(=O)=O)cc2)n1.Cl` [GW813244], for which the “%Inh” value in test [1] was found to be 12%; with TYRO3 it was 4%; with ULK1, 28%; with ULK2, 13%; in the test with ULK3, 21%; with VEGFR2 it was 98.3%. Besides, the “%Inh” value in the test on VPS34 is 30%; in the test on VRK2, 6%; in the test on WEE1 it was 0%; in the test on WEE2 it was 7%; with WNK1, 17%; in the test with WNK2, 3%. Further, the “%Inh” value is 13% with WNK3; 0% in the test with WNK4; 0% with YANK1; 0% with YANK2; 0% with YANK3; 7% in the test on YES. Also, the “%Inh” value was 4% with YSK1 and 99.3% with YSK4.
Consider `CN1CCN(CCNc2nc3cc(Oc4ccc(NC(=O)Nc5cc(C(F)(F)F)ccc5F)cc4)ccc3[nH]2)CC1.Cl.Cl` [GW768504], for which the “%Inh” value worked out at 0% in [1]; 0% in the test with TYRO3; 0% with ULK1; 0% with ULK2; 0% in the test on ULK3; 58% in the test with VEGFR2. Moreover, the “%Inh” value in the test with VPS34 stood at 17%; in the test with VRK2 it was 0%; with WEE1, 8%; with WEE2 it was 2%; with WNK1 it was 0%; with WNK2 it was 0%. Besides, the “%Inh” value stood at 0% in the test with WNK3; 0% in the test on WNK4; 0% with YANK1; 0% with YANK2; 4% with YANK3; 0% with YES. For the same molecule, the results for the “%Inh” value in the test with YSK1 and in the test on YSK4 were 9% and 10%, respectively.
Take `CSc1nccc(-c2c(-c3ccc(F)cc3)ncn2CCCN2CCOCC2)n1.Cl` [SB-217146]: the “%Inh” value in test [1] is 22%; in the test with TYRO3, 0%; in the test with ULK1 it was 12%; with ULK2, 36%; in the test with ULK3 it was 14%; with VEGFR2, 7%. Moreover, the “%Inh” value in the test with VPS34 is on record as 16%; with VRK2 it was 30%; in the test on WEE1 it was 0%; in the test with WEE2, 1%; in the test with WNK1 it was 21%; with WNK2, 0%. The “%Inh” value in the test with WNK3, in the test with WNK4, in the test on YANK1, in the test with YANK2, in the test on YANK3 and with YES was 0% each time. In addition, the figures for the “%Inh” value with YSK1 and in the test on YSK4 were 0% and 25%, respectively.
In the case of `CC(C(=O)NC1CCN(c2ccnc(Nc3ccc(F)cc3)n2)C1)c1ccc(Cl)cc1` (centres unmarked) [GSK1379713], the “%Inh” value in test [1] was 0%; in the test with TYRO3 it was 0%; in the test with ULK1, 7%; in the test on ULK2, 0%; in the test with ULK3, 2%; in the test on VEGFR2 it was 3%. For the same molecule, the “%Inh” value worked out at 4% in the test on VPS34; 0% in the test with VRK2; 6% in the test on WEE1; 13% in the test on WEE2; 1% in the test with WNK1; 0% in the test with WNK2. The “%Inh” value in the test on WNK3 amounted to 73%; with WNK4 it was 0%; in the test with YANK1, 0%; with YANK2 it was 0%; in the test with YANK3, 0%; in the test with YES, 0%. Besides, the “%Inh” value with YSK1 and in the test on YSK4 was 0% in each case.
